# Compound activity: PubChem, National Center for Advancing Translational Sciences (NCATS)
# Methyltransferases = Primary Screen for Target Class Profiling of Small Molecule Inhibitors of Methyltransferases | purified enzyme, MTase-Glo SAH luminescence; hits give low values | calls only at 40 µM | 25,000 tested, 3.9% active | AID 1745853, 2022; call rule not given here
#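 Each enzyme was assayed with SAM and its substrate. SAH formation detected by MTase-Glo luminescence; single-point 40 uM screen[…].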
# An asterisk follows results filed as active; i = inactive; + = active, no number; ! = not active in a repeat. This excerpt belongs to a sample that is enriched for hits. On the % scale 0 is the no-effect control and ±100 the full control effect.
SMILES,Methyltransferases
O=C1NC(=O)C(c2c[nH]c3ccccc23)=C1c1c[nH]c2ccccc12,+
CC(C)c1ccc(NC(=O)Cn2c(=O)oc3cc(S(=O)(=O)NCc4ccccc4)ccc32)cc1,+
Cc1cc2c(cc3n2CC(C)(C(=O)NC2CCCCCC2)N(Cc2ccccn2)C3=O)o1 (stereo not drawn),i
O=C(NCc1ccco1)Nc1cccc(-c2ccc(N3CCCC3)nn2)c1,i
COc1cccc(C(=O)NCC2CCCN(Cc3ccccn3)C2)c1OC (stereo not drawn),i
CCCn1c(=O)c2ccc(C(=O)NCC(C)C)cc2n2c(=O)[nH]nc12,i
COC(=O)[C@@H]1Cc2ncn(Cc3ccc(Cl)cc3)c2CN1Cc1cccnc1,i
C=C1C(=O)OC2C1C(O)CC1(C)C(O)CCC(C=O)C21 (stereo not drawn),i
CC1(C(=O)NC2CCCCCC2)Cn2c(cc3sccc32)C(=O)N1CC1CCCO1 (stereo not drawn),i
C=CCN1CC2(CCC1=O)CCN(C(=O)C1CC=CCC1)CC2 (stereo not drawn),i
CN(CC(=O)N(Cc1ccc(C2CCCCC2)cc1)c1ccc(C(=O)O)cc1)S(=O)(=O)c1c(F)c(F)c(F)c(F)c1F,+
CC(=O)OC/C(=C/C(=O)O)CC[C@@H]1C(C)=CC(=O)[C@@H]2C(C)(C)CCC[C@@]12C,+
C=C[C@H]1[C@H](O[C@@H]2O[C@H](CO)[C@@H](O)[C@H](O)[C@H]2O)OC=C(C(=O)OC)[C@H]1CCOC(=O)c1cc(O)c(O)c(O)c1,+
COc1c(O)cc2c(c1O)C(=O)O[C@H](C)[C@H]2O,+
Cc1noc2c(-c3cnn(C)c3)cc(-c3cccnc3)nc12,i
CCCn1c(=O)c2ccc(C(=O)NC(C)CC)cc2n2c(=O)n(CC(=O)Nc3cccc(C)c3)nc12 (stereo not drawn),i
CC1CC(C)CN(S(=O)(=O)c2ccc3c(c2)oc(=O)n3CC(=O)Nc2nccs2)C1 (stereo not drawn),i
CC1(C(=O)NC2CCCCCCC2)Cn2c(cc3sccc32)C(=O)N1CCc1ccccc1 (stereo not drawn),i
COCC1CCN(c2ccc(-c3nc(-c4ccccc4C)no3)cn2)C1 (stereo not drawn),i
CC(C)OCCCn1c(=O)c2ccccc2n2c(=O)n(CC(=O)Nc3cccc(F)c3)nc12,i
Cc1ccc(NC(=O)CN(C)S(=O)(=O)c2ccc3[nH]c4c(c3c2)CCCC4)cc1Cl,i
CCOC(=O)c1cc(Nc2ccccc2)c2cc(Cl)ccc2n1,i
O=C(Cc1cccnc1)N1CCC2(CC1)CC(CCOc1ccc(F)cc1)CCO2 (stereo not drawn),i
O=C1Nc2ccc(Cl)cc2[C@@](C#CC2CC2)(C(F)(F)F)O1,+!
CN(Cc1ccccc1)C(=O)CN(C)S(=O)(=O)c1ccc2[nH]c3c(c2c1)CCCC3,i
SMILES,Methyltransferases
CC(C)[C@@](C)(O)[C@@H]1CN(c2nc(-c3[nH]nc4ncccc34)c(F)cc2Cl)CCN1,+
O=C(CCn1ccc2cc(S(=O)(=O)N3CCCC3)ccc21)NC1CCCc2ccccc21 (stereo not drawn),i
Cc1ccc2c(cnn2C(=O)CCCC(=O)N2CCN(c3ccccc3)CC2)c1,i
N#CC(CCCN1CCN(/N=C/c2cccnc2)CC1)(c1ccccc1)c1ccccc1,i
CC1(C(=O)NC2CCCCC2)Cn2c(cc3ccccc32)C(=O)N1Cc1ccccc1F (stereo not drawn),i
CC1=CC(=O)CC(C)(C)C1CO[C@@H]1O[C@H](CO)[C@@H](O)[C@H](O)[C@H]1O (stereo partly drawn),i
COc1cccc(N2C(=O)c3cc4occc4n3CC2(C)C(=O)NC2CCCCC2)c1 (stereo not drawn),i
Cc1ccc(C)c(C(=O)CSc2nnc3n(C)c(=O)c4ccc(C(=O)NC5CCCC5)cc4n23)c1,i
Cc1cc2c(cc1S(=O)(=O)Nc1ccc(Br)cc1)n(C)c(=O)n2C,i
COc1cccc(CN2C(=O)c3cc4ccc(OC)cc4n3CC2(C)C(=O)NC2CCCCCC2)c1 (stereo not drawn),i
O=C1CN(Cc2cccc(F)c2)S(=O)(=O)c2ccccc2N1Cc1ccc(Cl)cc1,i
CC(=O)N[C@H]1CCN(c2ccc(C3=NOC(CN[S+](=O)([O-])C(C)C)C3)cc2F)C1 (stereo partly drawn),i
C=CCn1c(=O)c2ccc(C(=O)NC(C)CC)cc2n2c(=O)n(CC(=O)Nc3ccccc3)nc12 (stereo not drawn),i
COc1ccc(CNC(=O)C2(C)Cn3cnc(C(=O)NCCc4ccc(C)cc4)c3C(=O)N2C2CC2)cc1 (stereo not drawn),i
COc1ccc(CN2C(=O)c3cc4occc4n3CC2(C)C(=O)NC2CCCCCCC2)cc1 (stereo not drawn),i
CC1(C)CC[C@]2(C(=O)O[C@@H]3O[C@H](CO)[C@@H](O)[C@H](O)[C@H]3O)CC[C@]3(C)C(=CCC4[C@@]5(C)C[C@@H](O)[C@H](O)C(CO)(CO)C5CC[C@]43C)C2[C@@H]1O (stereo partly drawn),+
COc1ccccc1CNC(=O)C1(C)Cn2cnc(C(=O)NC3CC3)c2C(=O)N1C1CC1 (stereo not drawn),i
CC(C)OCCCn1c(=O)c2ccccc2n2c(=O)n(CC(=O)c3ccc(Br)cc3)nc12,i
CCCn1c(=O)c2ccc(C(=O)NCC(C)C)cc2n2c(=O)n(CC(=O)c3ccc(F)cc3F)nc12,i
Cc1ccc(Cn2c(=O)c3ccccc3n3c(CCC(=O)N4CCN(c5cccc(Cl)c5)CC4)nnc23)cc1,i
COc1cc2c(CCNC(C)=O)c[nH]c2cc1O,+
COC(=O)CNC(=O)N1CCCC1c1nc(CCOCC2CC2)no1 (stereo not drawn),i
COCCN1C(=O)CCc2cc(NC(=O)c3ccc(Cl)s3)ccc21,i
C=CC1(C)CC(OC(=O)C(=C)C(O)COC(C)=O)C(C(=C)C(=O)OC)C(O)C1C(=C)CO (stereo not drawn),i
COCCCNc1nc2c(S(=O)(=O)c3cc(C)ccc3C)nnn2c2ccccc12,i
SMILES,Methyltransferases
COc1cc(C(=O)NC(=S)Nc2cccc(NC(=O)c3ccccc3)c2)cc(OC)c1OC,i
Cc1ccc(-c2nc(NCc3ccncc3)ncc2C(=O)O)cc1,i
O=C(c1ccncc1)N1CCC(Nc2cccnc2)C1 (stereo not drawn),i
O=C(Nc1ccc(C(F)(F)F)cn1)N1CCN(c2ncccc2C(F)(F)F)CC1,+
C=C1C(=O)O[C@H]2[C@H]1[C@@H](OC(=O)C(C)CO)C[C@@]1(C)[C@H](O)CCC(=O)[C@H]21 (stereo partly drawn),i
COCCN[C@H]1[C@@H]2OC[C@@H](O2)[C@@H](NCc2cnc3ccccc3c2)[C@@H]1O,i
O=C(O)C1(Cc2cccc(Nc3nccs3)n2)CCC(Oc2cccc(Cl)c2F)CC1 (stereo not drawn),+!
CCN1CCN(Cc2ccc(C(=O)Nc3ccc(C)c(Oc4ccc5c(c4)CC(=O)N5)c3)cc2C(F)(F)F)CC1,i
Cn1cc(-c2ccc3ncc(Cc4ccc5ncccc5c4)n3n2)cn1,i
O=C(Cn1nc2n(Cc3ccc(F)cc3)c(=O)c3ccccc3n2c1=O)Nc1ccc(F)cc1,i
Cn1cccc1CN1C[C@@H](CO)[C@H](c2ccncc2)C1,i
Oc1cccc(Nc2ccnc3[nH]c4ccccc4c23)c1,+
CC1(C(=O)NCc2ccc(Cl)cc2)Cn2c(ccc2-c2ccco2)C(=O)N1C1CC1 (stereo not drawn),i
